Article PMC7862700, “An all-to-all approach to the identification of sequence-specific readers for epigenetic DNA modifications on cytosine”

Tests used:
Assay in all cases: DAPPL (digital affinity profiling via proximity ligation, sequencing); 10 mM Tris-HCl pH 7.5, 50 mM NaCl, 1 mM DTT, 4% glycerol, room temperature, 30 min; GST-TFs on glutathione beads, 16-mer random dsDNA library, 0.1% formaldehyde crosslink after washing; high values mean tight binding
[1] = biological target: T1, FEV (Homo sapiens, UniProt Q99581 1-238); conditions: protein: recombinant; tags: N-terminal GST; dsDNA, one strand shown
T1 sequence: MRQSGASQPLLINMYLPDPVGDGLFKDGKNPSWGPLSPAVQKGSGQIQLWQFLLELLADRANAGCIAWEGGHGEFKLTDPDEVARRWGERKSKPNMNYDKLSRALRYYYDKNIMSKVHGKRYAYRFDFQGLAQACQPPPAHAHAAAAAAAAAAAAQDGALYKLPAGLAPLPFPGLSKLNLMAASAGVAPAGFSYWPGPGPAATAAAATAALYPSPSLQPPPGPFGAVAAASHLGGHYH
Outline: (§1)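 Human transcription factors carrying a GST fusion were produced in yeast, bound to glutathione beads, tagged with DNA barcodes and pooled together with a tag-only sample. Each pool was held with 200 nmole of a random double-stranded 16-mer DNA library in Tris/NaCl/DTT/glycerol buffer for 30 min at room temperature, then washed, crosslinked in 0.1% formaldehyde, proximity-ligated with BsaI/T4 ligase (1 h, 37 °C), PCR-amplified and sequenced on an Illumina NextSeq500. Binding signal is the read frequency of each hexamer for a given factor divided by its frequency in the tag-only sample.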

[2] = biological target: ETV5 (Homo sapiens, UniProt P41161 1-510); conditions: protein: recombinant; tags: N-terminal GST; dsDNA, one strand shown
Outline: as §1

[3] = biological target: HSF1 (Homo sapiens, UniProt Q00613 1-529); conditions: protein: recombinant; tags: N-terminal GST; chain copies: 3; dsDNA, one strand shown
Outline: as §1

[4] = biological target: T2, SPIC (Homo sapiens, UniProt Q8N5J4 1-248); conditions: protein: recombinant; tags: N-terminal GST; dsDNA, one strand shown
T2 sequence: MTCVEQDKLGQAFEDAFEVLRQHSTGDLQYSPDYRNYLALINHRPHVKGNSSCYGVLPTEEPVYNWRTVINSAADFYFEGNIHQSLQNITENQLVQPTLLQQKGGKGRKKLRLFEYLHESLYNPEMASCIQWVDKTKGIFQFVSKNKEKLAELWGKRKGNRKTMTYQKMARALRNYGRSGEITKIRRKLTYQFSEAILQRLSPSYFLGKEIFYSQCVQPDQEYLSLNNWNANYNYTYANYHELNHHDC
Outline: as §1

[5] = biological target: ELF4 (Homo sapiens, UniProt Q99607 1-663); conditions: protein: recombinant; tags: N-terminal GST; dsDNA, one strand shown
Outline: as §1

[6] = biological target: T3, ELK4 (Homo sapiens, UniProt P28324-2 1-405); conditions: protein: recombinant; tags: N-terminal GST; dsDNA, one strand shown
T3 sequence: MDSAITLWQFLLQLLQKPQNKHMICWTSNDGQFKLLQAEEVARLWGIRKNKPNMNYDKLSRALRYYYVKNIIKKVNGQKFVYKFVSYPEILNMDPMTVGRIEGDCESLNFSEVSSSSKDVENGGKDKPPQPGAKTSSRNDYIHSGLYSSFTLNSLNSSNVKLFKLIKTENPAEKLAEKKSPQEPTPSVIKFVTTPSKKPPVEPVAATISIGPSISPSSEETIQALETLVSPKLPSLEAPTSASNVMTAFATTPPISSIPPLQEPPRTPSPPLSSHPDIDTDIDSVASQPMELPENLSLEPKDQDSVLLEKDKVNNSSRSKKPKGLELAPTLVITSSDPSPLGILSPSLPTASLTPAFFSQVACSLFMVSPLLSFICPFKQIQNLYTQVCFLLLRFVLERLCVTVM
Outline: as §1

[7] = biological target: T4, ETV2 (Homo sapiens, UniProt O00321 1-342); conditions: protein: recombinant; tags: N-terminal GST; dsDNA, one strand shown
T4 sequence: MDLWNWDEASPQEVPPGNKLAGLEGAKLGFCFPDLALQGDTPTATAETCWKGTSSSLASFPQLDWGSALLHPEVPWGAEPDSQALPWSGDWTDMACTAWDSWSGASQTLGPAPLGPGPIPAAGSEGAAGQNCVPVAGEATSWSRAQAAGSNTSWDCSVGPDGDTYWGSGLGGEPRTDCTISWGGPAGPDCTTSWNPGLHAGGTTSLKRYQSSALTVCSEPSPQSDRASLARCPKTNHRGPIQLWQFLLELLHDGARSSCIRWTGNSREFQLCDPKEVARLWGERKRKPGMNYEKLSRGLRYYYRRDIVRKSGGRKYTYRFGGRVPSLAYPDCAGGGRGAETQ
Outline: as §1

[8] = biological target: T5, ELF3 (Homo sapiens, UniProt P78545 1-371); conditions: protein: recombinant; tags: N-terminal GST; dsDNA, one strand shown
T5 sequence: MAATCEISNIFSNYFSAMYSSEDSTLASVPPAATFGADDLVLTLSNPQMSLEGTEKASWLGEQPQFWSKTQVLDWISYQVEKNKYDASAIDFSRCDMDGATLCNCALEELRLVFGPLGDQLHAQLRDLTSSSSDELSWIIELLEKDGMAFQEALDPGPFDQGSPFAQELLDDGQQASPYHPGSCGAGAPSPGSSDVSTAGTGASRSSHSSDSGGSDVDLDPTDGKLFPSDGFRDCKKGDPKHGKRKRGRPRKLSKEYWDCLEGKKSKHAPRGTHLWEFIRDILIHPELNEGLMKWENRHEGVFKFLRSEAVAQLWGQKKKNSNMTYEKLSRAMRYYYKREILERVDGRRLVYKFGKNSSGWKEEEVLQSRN
Outline: as §1

[9] = biological target: CRX (Homo sapiens, UniProt O43186 1-299); conditions: protein: recombinant; tags: N-terminal GST; dsDNA, one strand shown
Outline: as §1

[10] = biological target: ETV1 (Homo sapiens, UniProt P50549 1-477); conditions: protein: recombinant; tags: N-terminal GST; dsDNA, one strand shown
Outline: as §1

ETV5, sequence (P41161 whole entry): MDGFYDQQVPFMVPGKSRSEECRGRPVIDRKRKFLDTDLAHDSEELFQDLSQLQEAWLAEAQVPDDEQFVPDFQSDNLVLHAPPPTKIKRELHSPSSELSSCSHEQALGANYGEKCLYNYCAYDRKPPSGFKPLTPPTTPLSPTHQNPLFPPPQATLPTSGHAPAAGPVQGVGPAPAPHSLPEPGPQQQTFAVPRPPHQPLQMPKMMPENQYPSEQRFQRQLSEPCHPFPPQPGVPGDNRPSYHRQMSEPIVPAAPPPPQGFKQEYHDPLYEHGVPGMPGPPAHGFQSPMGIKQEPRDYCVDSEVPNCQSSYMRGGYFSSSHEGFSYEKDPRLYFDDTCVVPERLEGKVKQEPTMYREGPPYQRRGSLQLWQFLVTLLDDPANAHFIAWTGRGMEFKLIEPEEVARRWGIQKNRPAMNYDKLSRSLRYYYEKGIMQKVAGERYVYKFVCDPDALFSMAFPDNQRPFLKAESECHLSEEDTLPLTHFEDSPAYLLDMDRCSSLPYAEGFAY
CRX, sequence (O43186 whole entry): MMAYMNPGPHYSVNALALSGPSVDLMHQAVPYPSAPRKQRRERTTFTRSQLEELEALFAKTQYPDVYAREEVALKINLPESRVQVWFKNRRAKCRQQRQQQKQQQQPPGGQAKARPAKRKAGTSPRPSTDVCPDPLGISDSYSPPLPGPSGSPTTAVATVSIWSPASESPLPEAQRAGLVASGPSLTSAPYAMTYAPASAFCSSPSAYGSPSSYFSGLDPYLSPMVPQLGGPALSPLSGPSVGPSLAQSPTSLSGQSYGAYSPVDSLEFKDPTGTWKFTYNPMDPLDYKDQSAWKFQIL
ETV1, sequence (P50549 whole entry): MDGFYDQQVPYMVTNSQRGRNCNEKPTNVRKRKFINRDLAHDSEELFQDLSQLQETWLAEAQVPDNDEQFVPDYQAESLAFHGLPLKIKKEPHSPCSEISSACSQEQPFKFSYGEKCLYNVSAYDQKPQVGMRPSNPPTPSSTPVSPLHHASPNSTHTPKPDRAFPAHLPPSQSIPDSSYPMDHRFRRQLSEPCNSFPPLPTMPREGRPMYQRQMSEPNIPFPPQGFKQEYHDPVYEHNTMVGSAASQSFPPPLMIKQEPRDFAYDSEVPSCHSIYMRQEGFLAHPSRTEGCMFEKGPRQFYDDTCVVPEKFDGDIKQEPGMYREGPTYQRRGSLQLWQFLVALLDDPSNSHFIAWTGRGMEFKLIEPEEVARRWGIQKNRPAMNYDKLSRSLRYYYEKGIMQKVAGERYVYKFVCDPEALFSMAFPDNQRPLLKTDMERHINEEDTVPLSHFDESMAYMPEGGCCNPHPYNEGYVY
HSF1, sequence (Q00613 whole entry): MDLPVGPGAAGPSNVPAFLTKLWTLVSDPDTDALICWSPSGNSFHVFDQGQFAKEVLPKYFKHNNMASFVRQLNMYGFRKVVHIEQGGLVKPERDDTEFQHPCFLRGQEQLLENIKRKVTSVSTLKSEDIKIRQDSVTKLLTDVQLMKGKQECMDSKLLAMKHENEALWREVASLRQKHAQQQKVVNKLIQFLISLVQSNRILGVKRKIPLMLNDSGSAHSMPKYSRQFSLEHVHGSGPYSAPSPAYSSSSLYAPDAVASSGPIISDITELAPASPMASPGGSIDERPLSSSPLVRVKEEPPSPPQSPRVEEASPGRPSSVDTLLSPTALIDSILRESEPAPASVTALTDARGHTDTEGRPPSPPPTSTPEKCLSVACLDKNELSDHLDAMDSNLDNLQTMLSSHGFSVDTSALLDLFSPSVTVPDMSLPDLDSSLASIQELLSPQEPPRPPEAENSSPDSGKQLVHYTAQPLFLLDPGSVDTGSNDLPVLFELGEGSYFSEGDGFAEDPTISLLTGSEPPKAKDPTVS
ELF4, sequence (Q99607 whole entry): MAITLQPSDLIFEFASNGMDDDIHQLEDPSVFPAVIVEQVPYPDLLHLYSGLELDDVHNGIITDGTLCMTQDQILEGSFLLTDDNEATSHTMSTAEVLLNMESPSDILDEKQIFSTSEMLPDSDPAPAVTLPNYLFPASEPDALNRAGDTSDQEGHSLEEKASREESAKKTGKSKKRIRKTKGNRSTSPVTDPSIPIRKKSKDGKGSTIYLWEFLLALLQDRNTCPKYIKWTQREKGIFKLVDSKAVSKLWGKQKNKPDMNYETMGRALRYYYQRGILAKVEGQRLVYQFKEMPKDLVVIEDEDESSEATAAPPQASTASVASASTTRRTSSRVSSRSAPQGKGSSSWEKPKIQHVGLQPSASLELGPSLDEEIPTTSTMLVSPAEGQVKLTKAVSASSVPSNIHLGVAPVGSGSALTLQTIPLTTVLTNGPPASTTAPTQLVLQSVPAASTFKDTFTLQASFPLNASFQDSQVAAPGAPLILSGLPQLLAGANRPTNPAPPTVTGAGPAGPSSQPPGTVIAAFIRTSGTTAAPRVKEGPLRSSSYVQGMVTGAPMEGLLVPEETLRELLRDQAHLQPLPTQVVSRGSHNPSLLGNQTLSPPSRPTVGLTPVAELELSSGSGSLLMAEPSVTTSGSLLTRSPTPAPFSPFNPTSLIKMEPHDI

Row | Sequence | binding signal [1] | binding signal [2] | binding signal [3] | binding signal [4] | binding signal [5] | binding signal [6] | binding signal [7] | binding signal [8] | binding signal [9] | binding signal [10]
1 | AACTCT | 1.31 fold enrichment (6-mer frequency, TF over GST control) | 1.36 fold enrichment (6-mer frequency, TF over GST control) | 1.4 fold enrichment (6-mer frequency, TF over GST control) | 1.6 fold enrichment (6-mer frequency, TF over GST control) | 1.36 fold enrichment (6-mer frequency, TF over GST control) | 1.24 fold enrichment (6-mer frequency, TF over GST control) | 1.24 fold enrichment (6-mer frequency, TF over GST control) | 1.44 fold enrichment (6-mer frequency, TF over GST control) | 1.37 fold enrichment (6-mer frequency, TF over GST control) | 1.36 fold enrichment (6-mer frequency, TF over GST control)
2 | CTAAGT | 1.13 fold enrichment (6-mer frequency, TF over GST control) | 1.18 fold enrichment (6-mer frequency, TF over GST control) | 1.3 fold enrichment (6-mer frequency, TF over GST control) | 1.24 fold enrichment (6-mer frequency, TF over GST control) | 1.24 fold enrichment (6-mer frequency, TF over GST control) | 1.13 fold enrichment (6-mer frequency, TF over GST control) | 1.24 fold enrichment (6-mer frequency, TF over GST control) | 1.02 fold enrichment (6-mer frequency, TF over GST control) | 1.8 fold enrichment (6-mer frequency, TF over GST control) | 1.18 fold enrichment (6-mer frequency, TF over GST control)
3 | ATCCTA | 1.32 fold enrichment (6-mer frequency, TF over GST control) | 1.37 fold enrichment (6-mer frequency, TF over GST control) | 1.61 fold enrichment (6-mer frequency, TF over GST control) | 1.44 fold enrichment (6-mer frequency, TF over GST control) | 1.32 fold enrichment (6-mer frequency, TF over GST control) | 1.26 fold enrichment (6-mer frequency, TF over GST control) | 1.41 fold enrichment (6-mer frequency, TF over GST control) | 1.24 fold enrichment (6-mer frequency, TF over GST control) | 2.19 fold enrichment (6-mer frequency, TF over GST control) | 1.32 fold enrichment (6-mer frequency, TF over GST control)
4 | TCCCAT | 1.32 fold enrichment (6-mer frequency, TF over GST control) | 1.34 fold enrichment (6-mer frequency, TF over GST control) | 1.21 fold enrichment (6-mer frequency, TF over GST control) | 1.45 fold enrichment (6-mer frequency, TF over GST control) | 1.29 fold enrichment (6-mer frequency, TF over GST control) | 1.27 fold enrichment (6-mer frequency, TF over GST control) | 1.41 fold enrichment (6-mer frequency, TF over GST control) | 1.44 fold enrichment (6-mer frequency, TF over GST control) | 1.43 fold enrichment (6-mer frequency, TF over GST control) | 1.37 fold enrichment (6-mer frequency, TF over GST control)
5 | AGCTAT | 1.16 fold enrichment (6-mer frequency, TF over GST control) | 1.16 fold enrichment (6-mer frequency, TF over GST control) | 1.12 fold enrichment (6-mer frequency, TF over GST control) | 1.15 fold enrichment (6-mer frequency, TF over GST control) | 1.15 fold enrichment (6-mer frequency, TF over GST control) | 1.27 fold enrichment (6-mer frequency, TF over GST control) | 1.2 fold enrichment (6-mer frequency, TF over GST control) | 1.2 fold enrichment (6-mer frequency, TF over GST control) | 1.27 fold enrichment (6-mer frequency, TF over GST control) | 1.2 fold enrichment (6-mer frequency, TF over GST control)
6 | TTAGGG | 1.13 fold enrichment (6-mer frequency, TF over GST control) | 1.16 fold enrichment (6-mer frequency, TF over GST control) | 1.48 fold enrichment (6-mer frequency, TF over GST control) | 1.04 fold enrichment (6-mer frequency, TF over GST control) | 1.16 fold enrichment (6-mer frequency, TF over GST control) | 1.02 fold enrichment (6-mer frequency, TF over GST control) | 1.15 fold enrichment (6-mer frequency, TF over GST control) | 1.2 fold enrichment (6-mer frequency, TF over GST control) | 2.19 fold enrichment (6-mer frequency, TF over GST control) | 1.03 fold enrichment (6-mer frequency, TF over GST control)
7 | CCTAGC | 1.18 fold enrichment (6-mer frequency, TF over GST control) | 1.15 fold enrichment (6-mer frequency, TF over GST control) | 1.17 fold enrichment (6-mer frequency, TF over GST control) | 1.17 fold enrichment (6-mer frequency, TF over GST control) | 1.16 fold enrichment (6-mer frequency, TF over GST control) | 1.13 fold enrichment (6-mer frequency, TF over GST control) | 1.13 fold enrichment (6-mer frequency, TF over GST control) | 1.12 fold enrichment (6-mer frequency, TF over GST control) | 1.02 fold enrichment (6-mer frequency, TF over GST control) | 1.13 fold enrichment (6-mer frequency, TF over GST control)
8 | TTAAAC | 1.21 fold enrichment (6-mer frequency, TF over GST control) | 1.29 fold enrichment (6-mer frequency, TF over GST control) | 1.7 fold enrichment (6-mer frequency, TF over GST control) | 1.05 fold enrichment (6-mer frequency, TF over GST control) | 1.21 fold enrichment (6-mer frequency, TF over GST control) | 1.26 fold enrichment (6-mer frequency, TF over GST control) | 1.26 fold enrichment (6-mer frequency, TF over GST control) | 1.19 fold enrichment (6-mer frequency, TF over GST control) | 2.58 fold enrichment (6-mer frequency, TF over GST control) | 1.24 fold enrichment (6-mer frequency, TF over GST control)
